From the antibiotic and cytotoxicity screens of Wong et al. (2023)
Screen size: about 39,000 compounds; about 500 (1.3%) were called active. This is one part of a sample in which actives are shown more often than they occur.

test system: S. aureus RN4220; test: growth inhibition call (relative growth <= 0.2); conditions: 50 µM

Growth inhibition call, active:
Cc1ccc(CNc2ccc3c(c2)ncn3C2CCCCC2)cc1
C[C@H]1CN([C@@H](C)CO)C(=O)CCCn2nncc2CO[C@@H]1CN(C)C(=O)Nc1ccc(C(F)(F)F)cc1
O=C(N[C@@H](c1ccccc1)c1ccc2ccccc2n1)C1CCN(CCOc2ccc(Cl)cc2)CC1
C[C@@H]1CN([C@H](C)CO)C(=O)CCCn2nncc2CO[C@@H]1CN(C)C(=O)Nc1cccc(C(F)(F)F)c1
O=C(O)C1C(=CCO)OC2CC(=O)N21.[LiH] (configuration not stated)
C[C@H](CO)N1C[C@H](C)[C@H](CN(C)C(=O)Nc2ccc(F)cc2)Oc2c(NC(=O)Nc3ccc(C(F)(F)F)cc3)cccc2C1=O
COC1C(OC(N)=O)C(O)C(Oc2ccc3c([O-])c(NC(=O)c4ccc(O)c(CC=C(C)C)c4)c(=O)oc3c2C)OC1(C)C.[Na+] (configuration not stated)
O=C([O-])C1=C(CSc2nnnn2CS(=O)(=O)[O-])CSC2C(NC(=O)C(O)c3ccccc3)C(=O)N12.[Na+].[Na+] (configuration not stated)
CC1(C)SC2C(N3C(=O)C(c4ccccc4)NC3(C)C)C(=O)N2C1C(=O)[O-].[K+] (configuration not stated)

Growth inhibition call, inactive:
C[C@H](CO)N1C[C@H](C)[C@@H](CN(C)Cc2ccc(C(F)(F)F)cc2)Oc2ccc(NS(C)(=O)=O)cc2C1=O
C[C@@H]1CN([C@@H](C)CO)C(=O)c2cccc(NC(=O)CCCCCC(=O)Nc3ccccc3N)c2O[C@@H]1CN(C)C(=O)Nc1ccc(F)cc1
CCCCCCCCCCCCCCCC(=O)OC1C(SC)OC(C(NC(=O)C2CC(CCC)CN2C)C(C)Cl)C(O)C1O.Cl (configuration not stated)
CC(C)NC(=O)N(C)C[C@@H]1OCCCC[C@@H](C)Oc2ccc(NS(=O)(=O)c3cn(C)cn3)cc2C(=O)N([C@H](C)CO)C[C@H]1C
CCCCC(=O)c1ccc(O)cc1
Cc1ccc(C(C)C)cc2c(C)ccc1-2
COc1cccc(C(=O)Nc2ccc3c(c2)C(=O)N(C)[C@@H]2CC[C@H](CC(=O)NCC4CC4)O[C@@H]2CO3)c1
CO[C@@H]1CN(C)C(=O)c2ccc(NC(=O)c3ccc(F)cc3)cc2OC[C@@H](C)N(C(=O)CN(C)C)C[C@@H]1C
O=C(/C=C/c1cccc(-c2cn(CC(=O)N3CCC4(CC3)C(=O)NCN4c3ccccc3)nn2)c1)NO
CN(C)c1cc(CN)ccn1
C[C@@H]1CN([C@H](C)CO)C(=O)c2cc(NC(=O)CCC(F)(F)F)ccc2O[C@@H]1CN(C)C(=O)Nc1ccc(C(F)(F)F)cc1
CCC(=O)O[C@H]1[C@H](O[C@@H]2[C@@H](C)[C@H](O[C@H]3C[C@@](C)(OC)[C@@H](O)[C@H](C)O3)[C@@H](C)C(=O)O[C@H](CC)[C@@](C)(O)[C@H](O)[C@@H](C)C(=O)[C@H](C)C[C@@]2(C)O)O[C@H](C)C[C@@H]1N(C)C
CC1=C(C(=O)O)N2C(=O)[C@@H](NC(=O)[C@@H](N)c3ccc(O)cc3)[C@H]2SC1
CCOc1nc2cccc(C(=O)O)c2n1Cc1ccc(-c2ccccc2-c2nnn[nH]2)cc1
COc1ccc2c3c([nH]c2c1)[C@H](CO)N(C[C@]13CN(CCc2ccccc2)C1)C(=O)CN1CCOCC1
C[C@@H]1CN([C@@H](C)CO)S(=O)(=O)c2ccc(C#CCN(C)C)cc2O[C@@H]1CN(C)C(=O)C1CCCCC1
COc1ccc(S(=O)(=O)N(C)C[C@@H]2Oc3ccc(NC(=O)C4CC4)cc3CC(=O)N([C@@H](C)CO)C[C@H]2C)cc1
C[C@H](CO)N1C[C@H](C)[C@@H](CN(C)S(=O)(=O)c2cn(C)cn2)OCCCC[C@H](C)Oc2ccc(NS(=O)(=O)c3cn(C)cn3)cc2C1=O
Oc1ccc(C=Cc2cc(O)cc(O)c2)cc1
NNC(=O)COc1ccccc1
c1coc(CNc2nc[n+]3c4c2ncn4CC3)c1
C[C@@H]1CCCCO[C@H](CN(C)C(=O)Nc2cccc3ccccc23)[C@@H](C)CN([C@@H](C)CO)C(=O)c2cc(NC(=O)Nc3ccc(F)cc3)ccc2O1
COc1cc(OC)cc(-c2ccc(-c3ccc([C@H]4CC(=O)C[C@@H](c5ccccc5)C45C(=O)OC(C)(C)OC5=O)cc3)cc2OC)c1
O=C(C[C@H]1CC[C@@H]2[C@H](COC[C@@H](O)CN2C(=O)Nc2cc(Cl)cc(Cl)c2)O1)N1CCOCC1
OC[C@@H]1CCCN1
C[C@H]1CN([C@@H](C)CO)C(=O)c2cccc(NC(=O)c3cnccn3)c2O[C@@H]1CN(C)Cc1ccncc1
CC(C)c1ccccc1Cc1cc(C(=O)Nc2ccc(S(=O)(=O)c3ccccc3C(C)(C)C)cc2)c(O)c(O)c1O
NCCC(O)C(=O)NC1CC(N)C(OC2OC(CN)C(O)C(O)C2O)C(O)C1OC1OC(CO)C(O)C(N)C1O.O (configuration not stated)
COc1ccc(S(=O)(=O)Nc2ccc3c(c2)C(=O)N([C@H](C)CO)C[C@@H](C)[C@@H](CN(C)Cc2ccccc2)OCCCC[C@@H](C)O3)cc1
COc1ccc(NC(=O)N(C)C[C@@H]2OCCCC[C@@H](C)Oc3ccc(NC(=O)NC(C)C)cc3C(=O)N([C@H](C)CO)C[C@@H]2C)cc1
COc1ccc(S(=O)(=O)N(C)C[C@@H]2Oc3c(NC(=O)NC(C)C)cccc3C(=O)N([C@H](C)CO)C[C@H]2C)cc1
C[C@H](CO)N1C[C@H](C)[C@H](CN(C)Cc2ccc(C(=O)Nc3ccccc3N)cc2)Oc2c(NC(=O)Nc3cccc4ccccc34)cccc2C1=O
O=C(C[C@@H]1C[C@H]2c3cc(NS(=O)(=O)c4ccc(F)cc4)ccc3O[C@H]2[C@@H](CO)O1)NCc1ccc(Oc2ccccc2)cc1
